# Experimental data reported in PubChem BioAssay AID651725 (National Center for Advancing Translational Sciences (NCATS), 2012).
# Among all 360,000 compounds or so, about 2,000 (0.56%) were called active. Inconclusive results (about 2%) are left out. Rule as the data show it: active = activity change below about -65%; inconclusive = mostly about -30% to -63%; inactive = weaker than that. Shown is part of a subset that was picked to be rich in actives.
# Molecular target: Homeobox protein SIX1 (Homo sapiens) + Protein phosphatase EYA2 (Homo sapiens) (UniProt Q15475+O00167)
# Sequence (O00167 whole entry, looked up): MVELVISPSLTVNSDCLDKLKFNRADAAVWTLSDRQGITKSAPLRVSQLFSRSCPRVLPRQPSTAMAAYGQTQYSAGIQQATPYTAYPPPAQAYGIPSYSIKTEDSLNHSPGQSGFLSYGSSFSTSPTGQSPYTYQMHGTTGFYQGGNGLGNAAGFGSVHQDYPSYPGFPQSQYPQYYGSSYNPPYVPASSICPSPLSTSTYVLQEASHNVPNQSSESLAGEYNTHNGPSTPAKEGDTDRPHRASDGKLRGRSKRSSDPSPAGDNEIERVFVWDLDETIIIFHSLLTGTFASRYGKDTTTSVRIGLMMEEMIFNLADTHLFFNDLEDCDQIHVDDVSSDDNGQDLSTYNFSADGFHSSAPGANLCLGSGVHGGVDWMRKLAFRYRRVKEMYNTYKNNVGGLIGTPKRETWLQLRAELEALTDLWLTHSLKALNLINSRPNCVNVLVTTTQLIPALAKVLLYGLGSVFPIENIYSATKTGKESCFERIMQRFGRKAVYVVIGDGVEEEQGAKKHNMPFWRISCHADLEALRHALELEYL
# Sequence (Q15475 whole entry, looked up): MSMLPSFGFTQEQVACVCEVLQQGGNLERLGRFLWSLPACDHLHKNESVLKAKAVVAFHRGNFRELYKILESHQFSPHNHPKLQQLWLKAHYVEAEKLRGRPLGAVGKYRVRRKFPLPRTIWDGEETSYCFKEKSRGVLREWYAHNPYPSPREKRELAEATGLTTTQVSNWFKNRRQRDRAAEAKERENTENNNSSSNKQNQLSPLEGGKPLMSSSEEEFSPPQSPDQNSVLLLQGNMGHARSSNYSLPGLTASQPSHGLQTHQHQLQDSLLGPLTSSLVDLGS
# Assay: qHTS Assay for Inhibitors of the Six1/Eya2 Interaction
# Details: AlphaScreen GST-Six1/His-Eya2 binding, biochemical; hits give low values
# Summary of the method: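 AlphaScreen with GST-Six1 and His-Eya2 (5X mix: 250 nM and 500 nM), glutathione donor and nickel acceptor beads; buffer 50 mM Tris pH 8.0, 300 mM NaCl, 1 mM TCEP; 1 h at 37 C in the dark.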
# % is scaled to controls: 0 for no effect and ±100 for the full control effect.
row,SMILES,activity change
1,CCOc1ccc(C(CCc2ccccc2)NC(=O)c2ccc(OC)c(OC)c2)cc1OCC (configuration not stated),-5.59% (inactive)
2,O=S(=O)(NCc1ccccc1)c1ccc(S(=O)(=O)N2CCCC2)cc1,0% (inactive)
3,Cc1nn(C)cc1C(=O)NNC(=S)Nc1ccc(Cl)cc1,0.473% (inactive)
4,O=C1NC[C@@H](CCCCN2CCN(CCc3ccc(O)cc3)C(=O)C2=O)N(CC2CCCCC2)C1=O,3.55% (inactive)
5,COc1ccc(CC(=O)Nc2ccccc2NC(=O)c2ccco2)cc1OC,-2.61% (inactive)
6,Cn1cncc1COC(=O)c1ccc(Cl)cc1,-6.11% (inactive)
7,COC(=O)c1scc(S(=O)(=O)C(C)(C)C)c1-n1cccc1,5.88% (inactive)
8,Cn1c(N)c(C(=O)COC(=O)c2cnc(Cl)c(Cl)c2)c(=O)n(C)c1=O,-92.3% (active)
9,O=C(Oc1cccc(C(=S)N2CCOCC2)c1)c1cccc(Cl)c1,-18.4% (inactive)
10,Cc1nc(N)sc1N=Nc1c(C)n(C)n(-c2ccccc2)c1=O,-66.7% (active)
11,CC1(C)NC(=O)N(CC(=O)Nc2ccc(-c3ccccc3)cc2)C1=O,5.24% (inactive)
12,O=C(NCc1ccccc1)C(c1ccc(F)cc1)N1CCN(C(=O)C2CCCO2)CC1 (configuration not stated),20.6% (inactive)
13,CCCc1c(C(=O)Nc2ccc(F)cc2)cnn1-c1ccccc1,1.46% (inactive)
14,Cc1cc(NC(=O)c2cccc(N3C(=O)CCC3=O)c2)no1,-70.6% (active)
15,NCCCCCC(=O)N/N=C/c1ccc2nccnc2c1,4.58% (inactive)
16,CCN(CC(=O)NC1CCS(=O)(=O)C1)c1nc(-c2cccnc2)nc2ccccc12 (configuration not stated),5.63% (inactive)
17,O=C(NC1CCCC1)C1c2ccccc2OCC(=O)N1CC(F)(F)F (configuration not stated),-3% (inactive)
18,Cc1ccc(CNC(=O)C2CCN(S(=O)(=O)c3ccc4nc5c(c(C(=O)O)c4c3)CC(C)CC5)CC2)cc1 (configuration not stated),-65.1% (active)
19,CSCCC(C(=O)NC(C)(C)C)n1c(-c2ccccc2)nc2ccccc21 (configuration not stated),7.41% (inactive)
20,CC(C)Sc1ncnc2c1cnn2-c1ccccc1,16.7% (inactive)
21,Cc1nccn1-c1ccc(NC(=O)[C@H]2O[C@@H](n3ccc(=O)[nH]c3=O)[C@H](O)[C@@H]2O)cc1,1.11% (inactive)

row,SMILES,activity change
1,Cc1ncc(CO)c(/C=N/NC(=O)c2cccc(S(=O)(=O)N3CCCC3)c2)c1O,-82.4% (active)
2,COc1ccc(C(=O)/C=C/Nc2ccccn2)cc1,3.99% (inactive)
3,CC1(C(=O)NCc2ccccc2)CSCC(=O)N1CCCn1ccnc1 (configuration not stated),-4.73% (inactive)
4,Cc1cccc(-n2cnc(C(=O)Nc3cccnc3)c2)n1,26.5% (inactive)
5,O=C(COc1ccc(Cl)cc1)NCc1nnc(SCC(=O)NCC2CCCO2)o1 (configuration not stated),17.7% (inactive)
6,C=C1C(=O)OC2C1CCC(C)=CCCC1(C)OC21 (configuration not stated),10.7% (inactive)
7,Nc1nc2ncccn2c1-c1ccccc1,3.63% (inactive)
8,OCCC#Cc1ccc(N2C(c3ccsc3)=Cc3ccc(F)cc3C2c2c[nH]c3ccccc23)cc1 (configuration not stated),-7.53% (inactive)
9,Oc1c(C(c2ccccn2)N2CCOCC2)ccc2cccnc12 (configuration not stated),-91.8% (active)
10,Cc1ccc(NC(=O)CSc2nn3c(=O)c(C)nnc3s2)cc1Cl,-81.7% (active)
11,O=C(Cc1ccc(Cl)cc1)c1ccccc1,4.47% (inactive)
12,O=C(Nc1cccnc1)c1cc2cc(Br)ccc2oc1=O,17.5% (inactive)
13,Cc1c(N=Nc2ccc(N(C)C)cc2)c(=O)n(-c2ccccc2)n1C,-7.33% (inactive)
14,Cc1ccc2cccc([N+](=O)[O-])c2n1,-20.1% (inactive)
15,COC(=O)c1ccc(Nc2ncnc3sccc23)cc1,-1.71% (inactive)
16,Brc1ccccc1/C=N/Nc1nc2ccccc2o1,-4.05% (inactive)
17,CC1(C)OC(=O)C2=C(C[C@@H](C3CC3)O[C@H]2CCc2cccc(Cl)c2)O1,7.67% (inactive)
18,Cc1cccc(C)c1NC(=O)C(c1cccc2ccccc12)n1c(=O)c(-c2ccco2)nc2ccccc21 (configuration not stated),-22.2% (inactive)
19,COc1ccc(C(C(=O)NCc2ccccc2)n2c(=O)c(-c3ccccc3)nc3ccccc32)cc1 (configuration not stated),0.529% (inactive)
20,Cc1cccc(N(CC(=O)N2CCCC2)S(C)(=O)=O)c1C,7.01% (inactive)
21,CCC(C)C(CO)NC(=O)/C=C/[C@H]1O[C@@H](n2cnc3c(NC(=O)c4ccccc4)ncnc32)[C@H](O)[C@@H]1O (some centres not stated),-67.4% (active)

row,SMILES,activity change
1,COC(=O)C[C@@H]1C=C[C@@H](NC(=O)c2ccc3c(c2)OCO3)[C@@H](CO)O1,-3.63% (inactive)
2,COc1ccc2c(c1)CCCO[C@]21O[C@H](CCO)C[C@H](O)[C@H]1O,6.3% (inactive)
3,COc1ccc(C(C(=O)Nc2c(C)cccc2C)N2CCN(c3ccc(C)cc3)CC2)cc1 (configuration not stated),-4.54% (inactive)
4,Cc1cccc(-n2cnc(C(=O)NNC(=S)Nc3ccccc3)c2)n1,-90.4% (active)
5,CCC1OC(C2CC2)CC2=C1C(=O)OC(C)(C)O2 (configuration not stated),-0.697% (inactive)
6,Cc1ccc(C(=O)N2CCN(C3CCCCC3)CC2)s1,-13.4% (inactive)
7,CC(=O)C[C@@H]1OC[C@H](C)N1S(=O)(=O)c1ccc(C)cc1,-0.665% (inactive)
8,O=C(COC(=O)COc1cc(Cl)c(Cl)cc1Cl)NC1CC1,3.24% (inactive)
9,CCC(c1nc2ccccc2[nH]1)n1c(=O)c(-c2cccs2)nc2ccccc21 (configuration not stated),9.68% (inactive)
10,Cc1ccc(S(=O)(=O)N[C@H]2CCC[C@@H]2O)cc1,7.33% (inactive)
11,O=C(C[C@H]1CC[C@@H](NC(=O)c2ccncc2)[C@@H](CO)O1)NCC1CC1,8.47% (inactive)
12,CCc1ccc(-c2cc(C)no2)cc1S(=O)(=O)NCCc1ccc(S(N)(=O)=O)cc1,-4.17% (inactive)
13,COc1cccc(-n2c(SCC(=O)NC3CCS(=O)(=O)C3)nc3ccccc3c2=O)c1 (configuration not stated),-0.378% (inactive)
14,COC(=O)C[C@H]1C=C[C@@H](NS(=O)(=O)c2ccc(C)cc2)[C@@H](CO)O1,-7.03% (inactive)
15,CCCCn1nnnc1C1(C)CCC(=O)N1Cc1ccc(OC)c(OC)c1 (configuration not stated),-14.1% (inactive)
16,CCCCNC(=O)C[C@@H]1C[C@@]2(C(=O)OC)CC(C)(C)CC=C2N(Cc2ccco2)C1=O,-8.69% (inactive)
17,CCOC(=O)[C@]12CCCC=C1N(Cc1cccc3ccccc13)C(=O)[C@H](CC(=O)NCC13CC4CC(CC(C4)C1)C3)C2,-14% (inactive)
18,Cc1ccc(/C=C/C(=O)OCC(=O)Nc2cccnc2Cl)cc1,-0.924% (inactive)
19,Cn1c(CNc2nc(-c3ccccc3)cs2)nnc1SCC(=O)c1ccccc1,-73.7% (active)
20,CC(C)(C)Nc1nc(-c2ccccn2)nc2ccccc12,-89.4% (active)
21,COc1ccc(OC)c(/C=N/NC(=O)c2ccc[n+](CC(=O)c3ccccc3)c2)c1,-5.56% (inactive)

row,SMILES,activity change
1,COc1cc(/C=N/NC(=O)c2cccnc2)ccc1OC(=O)c1cccc(Br)c1,-6.91% (inactive)
2,CCOC(=O)[C@]12CCCC=C1N(CCC1=CCCCC1)C(=O)[C@H](CC(=O)N1CCCCC1)C2,-1.85% (inactive)
3,COc1ccc(Cc2nnc(N/N=C/c3ccccc3O)[nH]c2=O)cc1OC,-85.7% (active)
4,O=C(NCCCc1ccccc1)C(=O)NCC1OCCN1S(=O)(=O)c1ccccc1 (configuration not stated),5.49% (inactive)
5,COc1ccc(CCn2c(=N)c(C(=O)NCc3ccco3)cc3c(=O)n4cccc(C)c4nc32)cc1,-68.6% (active)
6,COc1ccc2c(c1)N(C)/C(=C1/SC(=S)N(NC(C)=O)C1=O)S2,-8.77% (inactive)
7,Cc1cc(NC(=O)c2ccccc2C)no1,9.99% (inactive)
8,C/C(=N\NC(=O)c1ccccc1F)c1ccccn1,-91.6% (active)
9,Cc1cc(C)c(S(=O)(=O)N(C)CC(=O)NCC2CCCO2)c(C)c1 (configuration not stated),3.65% (inactive)
10,CCCc1c(-c2ccccc2F)ncn1Cc1ccccc1OC,-11.2% (inactive)
11,Cc1cc(NC(=O)CSc2ncc(C(F)(F)F)cc2Cl)no1,1.15% (inactive)
12,O=C(/C=C/[C@H]1O[C@@H](n2cnc3c(NC(=O)c4ccccc4)ncnc32)[C@H](O)[C@@H]1O)NCc1ccccc1,-0.266% (inactive)
13,CCOC(=O)c1sc(/N=C/C2=C(O)CC(C)(C)CC2=O)c(C(=O)OCC)c1C,-0.173% (inactive)
14,Cc1ccc(NC(=O)c2nc[nH]c2C(=O)N[C@@H](CCCCNC(=O)OC(C)(C)C)C(=O)OC(C)(C)C)cc1,-3.47% (inactive)
15,COc1cccc(/C=N\NC(=O)C2=NNC(=O)C2C)c1O (configuration not stated),-90.9% (active)
16,O=C1NC[C@H](CCCCN2C[C@H](Cc3ccc(O)cc3)N(CC3CCCCC3)C(=O)C2=O)N(CCc2ccccc2)C1=O,3.83% (inactive)
17,CCOc1cc(/C=N/NC(=O)c2cccc(S(=O)(=O)N3CCOCC3)c2)ccc1OCC(=O)N(C)C,-8.33% (inactive)
18,CCC(C(=O)NC(C)(C)C)n1c(-c2ccccc2)nc2ccccc21 (configuration not stated),2.19% (inactive)
19,O=C(C(=O)N1CCN(c2ccccc2)CC1)c1ccc2c(c1)OCO2,9.9% (inactive)
